Structures are written as SMILES. Results with a measured potency or affinity are listed apart. Calls of active or inactive are those of the source.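 How the source made its calls: active means fitted half-maximal concentration for loss of cell signal no higher than twice the top valid tested concentration; inconclusive means flat curve at 30 to 70% inhibition, or poor fit; inactive means flat within 30%, signal rise, or potency above limit.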

A short description of this assay: MDA-MB-231 cell growth inhibition, dose response, cytotoxicity control for RAD54 inhibitor project, CellTiter-Glo luminescence, cherry-pick (AID 651692).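 Further: more negative values mean stronger loss of viable cell signal.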 The following applies: MDA-MB-231 viability, 24 h; series mostly up to 26 µM. On the technique in general: In ATP-based viability assays light output follows the ATP content of the culture.
Turning to `Cc1c(C)n(CCN(C)C)c2ccc(C(=O)OCCN(C)C)cc12`, the compound was called inactive.

As for `COc1ccc(-c2cc3nc(NCCN4CCCC4)n(C)c(=O)c3s2)cc1OC`, the compound was classed as inactive.

Turning to `COc1cccc(-c2cc3nc(NCCN4CCCC4)n(C)c(=O)c3s2)c1`, the outcome was inactive.

As to `CN(C)CCN(C(=O)c1ccc2c(c1)OCCO2)c1nc2c(Cl)cccc2s1`, the outcome was inactive.

For `CCN(CC)CCCNc1nc2ccccc2c2nc(-c3ccncc3)nn12`, the call was inactive.

With `CN(C)CCNc1ncnc2sc(-c3ccccc3)cc12`, the compound was called inactive.

On to `Cn1c(C(=O)NCCN2CCCCCC2)cc2c(=O)n(C)c3ccccc3c21`, for which the result was inactive.

Regarding `Oc1ccc(CCNc2c3ccccc3nc3ccccc23)cc1O`, the outcome was inactive.

As for `CCOC(=O)c1cnc2ccc(OCC)cc2c1NCCCN1CCOCC1`, the outcome was inactive.

In the case of `CN(C)CCCNc1nc(-c2ccc(Cl)cc2)nc2ccccc12`, the compound was called inactive.

Take `CN(C)CCCNc1nc2cc(-c3cccc(Cl)c3)sc2c(=O)n1C`: the result was inactive.

For the compound `COc1cccc(-c2cc3nc(NCCCN(C)C)n(C)c(=O)c3s2)c1`, the call was inactive.

In the case of `CCN(CC)CCCNC(=O)c1cc2c(=O)n(C)c3ccccc3c2n1C`, the result was inactive.

`Oc1ccccc1-c1nc(NCCN2CCOCC2)c2ccccc2n1`: the outcome was inactive.

Turning to `CCN1CCN(c2cc(C)c3cc(NC(=S)N4CCC5(CC4)OCCO5)ccc3n2)CC1`, the compound was classed as inactive.

Take `COc1ccc(-c2nc(NCCCN(C)C)c3ccccc3n2)cc1`: the outcome was inactive.

Regarding `Cc1c(CN(C)C)c2c(n1C)C(=O)c1ccc(Br)cc1-2`, the call was inactive.

On to `Oc1ccc(Nc2ccnc3cc(Cl)ccc23)cc1`, for which the compound was called inactive.

In the case of `C=CCN1C(=O)C(C)(C)Nc2ccccc21`, the compound was classed as inactive.

`CCN1CCCC1CNC(=O)c1cc2c(-c3cccc(OC)c3)nn(C)c2s1` (centres undefined): the compound was called inactive.

For `Cc1ccc(-c2nc(C(=O)NCCCN(C)C)cc3c2[nH]c2ccccc23)cc1`, the compound was classed as inactive.

As to `Cc1ccc(-c2nc(NCCN3CCOCC3)c3ccccc3n2)cc1`, the outcome was inactive.

`CN(C)CCNC(=O)c1cc2c(=O)n(C)c3ccccc3c2n1C`: the compound was called inactive.

`Cc1[nH]ccc2c1[nH]c1cc(=O)ccc12`: the call was inactive.

`Nc1c2ccccc2nc2ccccc12`: the compound was classed as inactive.

Take `COc1ccc(C)c2sc(N(CCN(C)C)C(=O)c3ccc4ccccc4c3)nc12`: the call was inactive.

With `COc1cccc2sc3cc(NCCCN4CCOCC4)ccc3c(=O)c12`, the result was inactive.

For `NC(=O)CN1CCN(CCN2C(=O)c3cccc4cccc(c34)C2=O)CC1`, the compound was classed as inactive.

For `CCOC(=O)c1cc(-c2ccncc2)nc2c1c(C)nn2-c1ccccn1`, the compound was classed as inactive.

With `O=C(Nc1cccc(Br)c1)c1cc(S(=O)(=O)N2CCOCC2)cs1`, the compound was called inactive.

Turning to `CN1CCN(c2nc(-c3cccs3)nc3ccccc23)CC1`, the call was inactive.

As for `CCOC(=O)c1cnc2c(C)c(Cl)ccc2c1NCCCN1CCOCC1`, the call was inactive.

For the compound `CCOc1cc2[nH]c(=O)n(Cc3ccc(C(=O)NCCCN4CCC(C)CC4)cc3)c(=O)c2cc1OCC`, the result was inactive.

Consider `CCCN1CCN(CCCNC(=S)Nc2ccc3nc(N4CCN(CC)CC4)cc(C)c3c2)CC1`, for which the compound was classed as inactive.

For the compound `Nc1ccc(-c2nc3c(ccc4ccccc43)[nH]2)cc1`, the compound was classed as inactive.

Take `CCN(CC)CCCNC(=O)C1CCN(c2ncnc3c2sc2cccc(F)c23)CC1`: the call was inactive.

For `CCN1CCN(c2nc(N)c([N+](=O)[O-])c(Nc3cccc(C)c3)n2)CC1`, the result was inactive.

`c1ccc(-c2cc(NCCN3CCCCC3)c3ccccc3n2)cc1`: the compound was called inactive.

Consider `Cc1ccc2nc(Cl)c3cc(C(=O)NCCCN4CCCC4)sc3c2c1`, for which the call was inactive.
